Data reported in PubChem BioAssay AID1030 (National Center for Advancing Translational Sciences (NCATS), 2008).
Where “and” joins values, the source holds several entries; their conditions need not be identical. Equal values may be shown once. About 16,000 (7.3%) of roughly 220,000 compounds were called active. Inconclusive results (about 25%) are left out. The entries come from a sample that favours actives as a whole. Values without a mark were called inactive. Calls follow the shape of the dose curve; as a rule, active = well fitted inhibition curve with a large enough effect (not every such curve was filed as active); inconclusive = small, poorly fitted or top-dose-only effect, or another doubt; inactive = no such curve, though single readings can be large or run the other way.

These compounds were tested against Aldehyde dehydrogenase 1A1 (Homo sapiens) (UniProt P00352) (assay: qHTS Assay for Inhibitors of Aldehyde Dehydrogenase 1 (ALDH1A1)). Settings: Purified ALDH1A1, NADH fluorescence, propionaldehyde substrate; series mostly up to 75.3 µM; activity, negative = inhibition: at the top concentration.
Aldehyde dehydrogenase 1A1 (Homo sapiens), sequence (P00352 whole entry, looked up): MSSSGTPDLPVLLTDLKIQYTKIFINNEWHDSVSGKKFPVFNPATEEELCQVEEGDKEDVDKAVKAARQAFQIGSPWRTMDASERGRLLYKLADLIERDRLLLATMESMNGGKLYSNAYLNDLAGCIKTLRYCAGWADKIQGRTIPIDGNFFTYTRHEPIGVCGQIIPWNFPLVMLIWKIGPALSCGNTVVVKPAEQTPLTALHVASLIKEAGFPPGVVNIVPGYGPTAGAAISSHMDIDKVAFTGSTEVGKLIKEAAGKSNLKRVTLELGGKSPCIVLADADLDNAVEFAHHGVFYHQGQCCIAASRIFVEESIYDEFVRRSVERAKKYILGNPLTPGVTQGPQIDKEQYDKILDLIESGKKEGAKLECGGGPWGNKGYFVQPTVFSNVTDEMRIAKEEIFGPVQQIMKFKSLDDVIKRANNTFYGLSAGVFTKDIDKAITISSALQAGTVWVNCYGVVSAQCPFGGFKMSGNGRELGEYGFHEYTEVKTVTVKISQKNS

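For activity, negative = inhibition in this document: plate controls were no enzyme wells and a reference inhibitor.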
Potency is read from the fitted curve at half-maximal effect.

| SMILES | activity, negative = inhibition | Potency |
| --- | --- | --- |
| CCc1ccccc1NC(=S)N(CCN1CCCCCC1)Cc1ccco1 | -4.85% |  |
| CCOc1cc(/C=C(/C#N)c2ccc(Cl)cc2)cc(Cl)c1OCC(=O)O | -0.694% |  |
| Cc1cc(NC(=O)CSc2nc3ccccc3n2CC(C)C)no1 | 2.17% |  |
| CC(C)NC(=S)N1CCN(C(c2ccccc2)c2ccccc2)CC1 |  | 10 µM (active) |
| CCCCN1CCNC1=S | 5.33% |  |
| CN(C)C=NC(=O)c1cccn1-c1ncc(C(F)(F)F)cc1Cl | 4.08% |  |
| Cc1ccc(NC(=S)N2CCCC(c3ccccc3)=N2)cc1 | 0.55% |  |
| COC(=O)C1=C(C)NC2=C(C(=O)c3ccccc32)C1c1ccc(-c2ccc(C(=O)O)cc2)o1 (configuration not stated) |  | 3.16 µM (active) |
| CS(=O)(=O)N1CCC(C(=O)N2CCN(c3ccccc3)CC2)CC1 | -3.06% |  |
| COc1ccccc1C(=O)CSc1cccc[n+]1[O-] |  | 14.1 µM (active) |
| NS(=O)(=O)c1ccc(NC(=O)/C=C/c2ccccc2Cl)cc1 | 5.79% |  |
| Cc1c(NC(=O)CCC2CCCCC2)cc(C(=O)N2CCOCC2)cc1[N+](=O)[O-] | 3.98% |  |
| COC(=O)c1ccc(NC(=O)Nc2ccc(C)cc2)cc1 | 18.1% |  |
| Cc1ccc2c(c1)C1CN(C)CCC1N2C(=S)Nc1ccc(Cl)cc1Cl (configuration not stated) | -11.2% |  |
| Cc1cc(Cl)ccc1NC(=S)NCCCN1CCCC1=O | 6.05% |  |
| O=C(Nc1ccccc1N1CCCCC1)c1cccc(F)c1 | -9.96% |  |
| Cc1ccccc1NC(=O)NC1(C(=O)N2CCCC2)CCCCC1 | 9.14% |  |
| CCN(CC)C(=O)CSc1nc2ccccc2n1CC(=O)N1CCN(c2ccccc2OC)CC1 | 5.85% |  |
| CC(C)(C)C1C/C(=C/c2ccco2)C(=O)/C(=C/c2ccco2)C1 (configuration not stated) |  | 7.94 µM (active) |
| CC(C)[C@H](NC(=O)c1ccc(F)cc1)C(=O)OCC(=O)NC(=O)c1cccn1C | -0.435% |  |
| CCCCN(CC)C(=O)c1ccc2c(c1)OCO2 | -5.91% |  |
| FC(F)(F)c1cccc(Cc2noc(CN3CCC(N4CCCCC4)CC3)n2)c1 | 8.7% |  |

| SMILES | activity, negative = inhibition | Potency |
| --- | --- | --- |
| Cc1cc(NC(=O)CN2CCCC(C)C2)n(-c2nc3ccccc3s2)n1 (configuration not stated) | 0.548% |  |
| O=C(N1CCCCC1)N1CCN(C(=O)N2CCCCC2)CC1 | -13.2% |  |
| CCOC(=O)COc1cc(O)c2c(=O)cc(-c3ccccc3)oc2c1 | -1.95% |  |
| CN(Cc1cccs1)C(=O)Cc1c[nH]c2ccccc12 | 3.39% |  |
| Cn1c(=N)n(CC(O)c2cccs2)c2ccccc21 (configuration not stated) | 7.93% |  |
| COc1ccc(N(C(=O)c2cccnc2)S(=O)(=O)c2ccc3c(c2)n(C)c(=O)n3C)cc1 | -5.62% |  |
| O=C(COC(=O)c1ccc(Cl)nc1)NCc1ccc2c(c1)OCO2 | 0.469% |  |
| C=CCOCCN(C)C1=NS(=O)(=O)c2ccccc21 | 11.4% |  |
| CC(=O)c1cnc(-c2ccccc2)s1 | -9.73% |  |
| Cc1cc([N+](=O)[O-])c(N2CCC[C@@H]2C(=O)O)c([N+](=O)[O-])c1 | 3.99% |  |
| O=C(COc1ccc2c(C(F)(F)F)cc(=O)oc2c1)Nc1ccc2c(c1)OCCO2 | -0.303% |  |
| Cc1cc(C)nc(N(C#N)CC(=O)Nc2ccccc2)n1 |  | 15.8 µM (active) |
| CCOc1ccc(NC(=O)Nc2cc(C)ccc2OC)cc1 | -8.82% |  |
| O=C(NC1CCN(Cc2ccccc2)CC1)c1cc(Br)c(Br)[nH]1 | 5.04% |  |
| CC(C)Cc1nc(Cl)c(C#N)c2c1CCC2 | -9.07% |  |
| Cn1nc(-c2ccccc2)c(CO)c1Sc1ccccc1 | -3.87% |  |
| COc1cc(CN2CCN(Cc3ccc(C)cc3)CC2)c([N+](=O)[O-])cc1OC |  | 17.8 µM (active) |
| CCc1c(-c2ccccc2)nc(N)c(C#N)c1-c1cccs1 | -1.42% |  |
| COc1ccc(-n2nnnc2SCc2nc(N)nc(N3CCOCC3)n2)cc1 | 17.4% |  |
| Cc1onc(-c2ccccc2)c1C(=O)N=C(N)c1ccc(Cl)cc1 | -1.45% |  |
| N#Cc1c(/N=C/N2CCCC2)oc(-c2ccccc2)c1-c1ccccc1 |  | 7.94 µM (active) |
| CCCC(=O)Nc1nc2ccc(NC(=O)c3c(F)c(F)c(OC)c(F)c3F)cc2s1 | 5.83% |  |

| SMILES | activity, negative = inhibition | Potency |
| --- | --- | --- |
| NC(=O)c1ccsc1NC(=O)c1ccco1 |  | 25.1 µM (active) |
| COCCN1C(=O)N[C@@H](CCc2ccccc2)[C@H](C(C)=O)[C@H]1C | 3.4% [at 13.5 µM] |  |
| CCOC(=O)C1CCN(C(=O)C2(NC(=O)Nc3cccc(F)c3)CCCCC2)CC1 | 4.32% |  |
| S=C(Nc1cccc(Cl)c1)Nc1ccc2cn[nH]c2c1 |  | 28.2 µM (active) |
| Oc1ccc(CNc2ccccc2O)cc1 |  | 3.98 µM (active) |
| O=C(Nc1ccc2cn[nH]c2c1)c1ccc(S(=O)(=O)N2CCOCC2)cc1 | -7.41% |  |
| Cc1ccnc(NC(=O)c2ccco2)n1 | -4.29% |  |
| O=C(COC(=O)CCc1nc2ccccc2c(=O)[nH]1)Nc1ccc(N2CCOCC2)cc1 | -2.55% |  |
| COc1cc(/C=C2/C(=O)ON=C2C)ccc1OCc1ccccc1F | 4.25% |  |
| CCOc1ccc(S(=O)(=O)Nc2nc3cc(OC)ccc3s2)cc1 | -16.8% |  |
| COCc1cc(C(C)=O)ccc1OC | 2.62% |  |
| O=C(NCc1ccco1)c1sc2cccc(F)c2c1Cl |  | 28.2 µM (active) |
| Cc1ccc(S(=O)(=O)NC(=O)N2CCCN(Cc3ccc(F)cc3)CC2)cc1 | 8.46% |  |
| CN(c1ccc(OCC(=O)OCC(=O)Nc2cccc([N+](=O)[O-])c2)cc1)S(=O)(=O)c1ccc(F)cc1 | 2.62% |  |
| c1ccc(CCn2nnnc2CN2CCN(C3CCCC3)CC2)cc1 | -1.52% |  |
| COC(=O)c1ccc(N(CC(=O)NC2CCCC2)C(=O)CNC(=O)c2ccco2)cc1 | 2.08% |  |
| CCOC(=O)N1CCN(C(=O)CSc2nc(C)nc3c2c(=O)n(C)c(=O)n3C)CC1 | 1.21% |  |
| CNc1nc(Nc2ccc(C)c(Cl)c2)nc(N)c1[N+](=O)[O-] | 3.68% |  |
| C=CCN(Cc1nc(-c2cc(OC)c3c(c2)OCO3)oc1C)C1CCS(=O)(=O)C1 (configuration not stated) | 3.94% |  |
| Oc1oc(-c2ccccc2Br)nc1/C=N/c1ccccn1 |  | 11.2 µM (active) |
| CCOc1ccc(-n2c(SCC(=O)NC3CCS(=O)(=O)C3)nnc2-c2cccnc2)cc1 (configuration not stated) | -0.699% |  |
| Cc1nnsc1C(=O)NCc1c(F)cccc1Cl | 9.4% |  |

| SMILES | activity, negative = inhibition | Potency |
| --- | --- | --- |
| COc1cc(OC)cc(C(=O)NC(=S)N2CCN(c3ccc(C(F)(F)F)cc3[N+](=O)[O-])CC2)c1 | 2.52% |  |
| CCCC(c1nnnn1C(C)(C)C)N1CCN(Cc2ccccc2)CC1 (configuration not stated) | -2.73% |  |
| O=C(N/N=C/c1ccco1)c1ccc(NC(=O)C2CC2)cc1 | -3.27% |  |
| Cc1c(NC(=S)NCc2ccc(F)cc2)cccc1[N+](=O)[O-] |  | 31.6 µM (active) |
| O=C(CN1C(=O)NC2(CCCCCC2)C1=O)NC1CC1 | 8.47% |  |
| COc1cc(CN(C)Cc2nc3cc(C(F)(F)F)ccc3c(=O)[nH]2)ccc1OC(F)F | 6.49% |  |
| CCS(=O)(=O)C1=NSC2=NC(=O)/C(=C\c3cc(C)n(-c4cccc(OC)c4)c3C)C(=N)N21 |  | 20 µM (active) |
| C=CCNc1nc(Nc2ccc(Cl)cc2)nc(OC)n1 | 5.03% |  |
| CCOC(=O)Cn1nnnc1C | 2.51% |  |
| Cc1nc2cnc(Nc3ccccc3)nc2n(C[C@H]2CCCO2)c1=O | 8.56% |  |
| CC(C)n1c(=S)[nH]c2cc(C(F)(F)F)ccc21 |  | 31.6 µM (active) |
| Cc1ccccc1C(=O)N1CCC(C(=O)Nc2ccc(S(=O)(=O)N(C)C(C)C)cc2)CC1 |  | 12.6 µM (active) |
| COc1ccccc1-n1c(CNC(=O)c2ccccc2)nnc1SCC(=O)Nc1nnc(C)s1 | -1.72% |  |
| COC(=O)c1ccc(/C=N/OCC(=O)Nc2cc(F)ccc2F)cc1 | -9.21% |  |
| COCCN(C(=O)c1ccccc1F)c1c(N)n(Cc2ccccc2)c(=O)[nH]c1=O | 6.85% |  |
| COC(=O)/C(=C1\Oc2ccc(C(C)(C)C)cc2S1)C(F)(F)F | 0.549% |  |
| NC(=S)N/N=C/c1ccc([N+](=O)[O-])cc1 | -3.14% |  |
| C/C(=C\C(=O)c1ccc(Br)cc1)N1CCCCC1 |  | 25.1 µM (active) |
| COc1ccc(C(=S)Nc2ccccc2)cc1 | -3.12% |  |
| COc1ccc(N2CCN(c3ccc([N+](=O)[O-])nc3)CC2)cc1 | 6.14% |  |
| COCCNc1cc(NCCOC)c([N+](=O)[O-])cc1[N+](=O)[O-] | 5.02% |  |
| Cc1cccc(C)c1NC(=O)C1(N(C(=O)c2ccccn2)c2ccc(O)cc2)CCCCC1 | 4.63% |  |

| SMILES | activity, negative = inhibition | Potency |
| --- | --- | --- |
| CCOC(=O)N1CCN(C(=O)c2ccccc2N(Cc2ccccc2)S(=O)(=O)c2ccc(OC)cc2)CC1 | 3.86% |  |
| CC1(C)CC(=O)C(C2=NC(C)(C)Cc3ccccc32)=C(O)C1 | 8.55% |  |
| NCCC(=O)c1ccccc1N | -18% |  |
| COC(=O)c1cc(C(=O)CSc2nc(C)cc(C)n2)ccc1O | -7.96% |  |
| O=C1C(=O)N(c2ccccc2)c2ccccc21 |  | 6.31 µM (active) |
| CCCN(CCC)CCCNC(=O)CNC(=O)c1nn(-c2ccc(OC)cc2)c(=O)c2ccccc12 | -5.06% |  |
| COc1ccc(C(=O)Nc2cccc(S(C)(=O)=O)c2)cc1 | -3.62% |  |
| COc1ccccc1CC(=O)Nc1ccc([N+](=O)[O-])cc1OC | -4.92% |  |
| Cc1ccccc1CN1C[C@@H]2C[C@@H](c3ccc4nsnc4c3)N3CCC[C@@]23C1=O | 1.38% |  |
| Cc1c(C(=O)NCc2ccccc2)cnn1-c1ccccc1 | -13.2% |  |
| c1ccc2sc(SCCSc3nc4ccccc4s3)nc2c1 | 3.19% [at 13.5 µM] |  |
| C=CC(=O)c1ccc2ccccc2c1 |  | 11.2 nM (active) and 100 nM (active) |
| COc1ccc(/C=C/C2=CC(C)(C)NC(=S)N2)c(OC)c1 |  | 0.708 µM (active) |
| O=c1[nH]c(N2CCN(Cc3ccc4c(c3)OCO4)CC2)nc2c1CCCC2 | -5.99% |  |
| COC(=O)c1nc(NC(=O)c2ccc(F)cc2)n[nH]1 | 7.95% |  |
| O=C(Nc1cc(Cl)cc(Cl)c1)C(NCCCO)c1ccccc1 (configuration not stated) |  | 1.26 µM (active) |
| COc1ccccc1N1CCN(/N=C\C(Br)=C\c2ccccc2)CC1 |  | 5.62 µM (active) |
| COc1ccc(C(=O)Nc2ccc(N3CCC(C)CC3)cc2)cc1Br | 10.6% |  |
| C[C@H](NC(=O)c1ccccc1Cl)C(=O)OCCOc1cccc(Cl)c1 | 4.04% |  |
